High-throughput results as filed in PubChem BioAssay.
HEK293 tox: Cytotoxic Profiling in HEK 293 Cell Line of Diverse Libraries Using Quantitative High-Throughput Screening | HEK 293 viability, ATP luminescence (CellTiter-Glo), 48-72 h | Potency, µM (series often up to 115 µM), actives largely listed as inhibitors | actives 6.6% (n = 94,000); further: nearly all actives have a fitted effect of over 60% in size
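Cells seeded first (HEK 293, 250 cells/well), then compound added by pintool. Incubation ran 48 or 72 hr at 37 degree Celsius. CellTiter-Glo was added and luminescence imaged after 10 min at room temperature.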
hNpr1 antagonist: Natriuretic polypeptide receptor (hNpr1) antagonism - Primary qHTS; Atrial natriuretic peptide receptor 1 (Homo sapiens), P16066; HEK293 hNpr1 GloSensor cGMP, ANP-stimulated luminescence; Potency, µM (doses to about 46.3 µM), actives largely listed as inhibitors; actives 1.6% (n = 76,000); calls by dose curve; further: nearly all actives have a fitted effect of over 60% in size
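HEK293 cells stably expressing human Npr1 and cGMP GloSensor pGS-40F, loaded 2 h with 2% GloSensor reagent, given compound 30 min at room temperature. Luminescence read before and 20 min after 0.1 nM hNppA.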
3T3 cytotox: Cytotoxic Profiling in NIH 3T3 Cell Line of Diverse Libraries Using Quantitative High-Throughput Screening. NIH 3T3 viability, CellTiter-Glo ATP luminescence, 48-72 h. Potency, µM (top dose mostly 96.7 µM), hits mostly inhibitors. actives 4.3% (n = 94,000). AID 1345082, 2018; further: nearly all actives have a fitted effect of over 55% in size
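Mouse fibroblast NIH 3T3 cells, 400 per well, received compound via pintool and were incubated for 48 or 72 hr prior to CellTiter-Glo ATP luminescence measurement.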
FLuc inh: Firefly luciferase inhibition profiling of diverse chemical library using quantitative high-throughput screening. Potency, µM (titrated, usually from 115 µM), usual class: inhibitors. actives 2.5% (n = 76,000). purified P. pyralis luciferase, luminescence, biochemical; further: nearly all actives have a fitted effect of over 65% in size
Target sequence (P08659 whole entry, looked up): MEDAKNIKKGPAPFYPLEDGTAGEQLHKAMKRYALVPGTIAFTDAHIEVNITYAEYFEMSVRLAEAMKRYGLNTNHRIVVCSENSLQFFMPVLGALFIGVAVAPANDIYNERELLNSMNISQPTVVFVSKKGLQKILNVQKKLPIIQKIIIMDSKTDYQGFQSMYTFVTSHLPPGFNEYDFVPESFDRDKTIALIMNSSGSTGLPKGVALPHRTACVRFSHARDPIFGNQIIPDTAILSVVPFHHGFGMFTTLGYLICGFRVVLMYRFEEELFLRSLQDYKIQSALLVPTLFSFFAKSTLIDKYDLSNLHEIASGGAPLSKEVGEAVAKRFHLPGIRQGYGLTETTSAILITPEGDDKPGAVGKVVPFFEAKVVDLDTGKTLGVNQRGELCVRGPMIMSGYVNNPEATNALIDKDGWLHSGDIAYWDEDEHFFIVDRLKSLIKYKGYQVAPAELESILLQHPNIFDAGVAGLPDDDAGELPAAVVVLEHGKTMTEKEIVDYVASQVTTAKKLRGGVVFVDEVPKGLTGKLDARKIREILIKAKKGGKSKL
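Purified 10nM P. pyralis luciferase with 10uM D-luciferin and 10uM ATP in 50mM Tris acetate pH 7.5, 10mM Mg acetate, 0.01% Tween-20, 0.05% BSA. qHTS titration; luminescence read by CCD imager.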
GPT2 inhibitor: Primary qHTS assay for inhibitors of Glutamate pyruvate transaminase 2 (GPT2); Alanine aminotransferase 2 (Homo sapiens), Q8TD30; Recombinant GPT2, coupled pyruvate oxidase/HRP Amplex Red fluorescence; Potency, µM (top dose mostly 57.7 µM), most hits filed as inhibitors; actives 0.25% (n = 100,000); further: nearly all actives have a fitted effect of over 60% in size
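Inhibition is scored from Amplex Red fluorescence generated when pyruvate oxidase and HRP act on pyruvate released by GPT2. Reactions contain 10ng/uL enzyme, 250uM a-KG and 2mM L-alanine and run 30 min at room temperature.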
Hits are given with their value; – = inactive; ? = inconclusive; · = no result shown. Rows were chosen to be rich in hits. Some 10% of all compounds tested hit in one or more screens of this group. Unless noted, the call rests on the fitted dose curve; in most records, active means well fitted curve in the direction sought with a large enough effect; inconclusive means small, poorly fitted or top-dose-only effect, or another doubt; inactive means no such curve, though single readings can be large; an effect the other way counts as inactive or inconclusive.

SMILES | HEK293 tox | hNpr1 antagonist | 3T3 cytotox | FLuc inh | GPT2 inhibitor
CCOc1ccccc1C(=O)N1CCC2(CC1)NC(=O)N(c1cccc(Cl)c1)N2 | 32µM | – | ? | – | ?
O=C1CCN(Cc2ccccc2)CCCC(c2nc(-c3cnccn3)no2)CCN1 (stereo unspecified) | – | – | – | – | –
COc1ccccc1-c1cccc(C(=O)N2CCN(C(C)=O)CC2)c1 | – | · | – | · | –
Fc1cccc(-c2cc(-c3cn[nH]c3)c3cncn3c2)c1 | ? | – | ? | – | –
O=C(NCC1Cn2cccc2CN1Cc1ccccc1)C1CC1 (stereo unspecified) | ? | – | ? | ? | –
CN1C[C@@H]2CCCN3CCC[C@@H]([C@H]23)[C@H]1CCCC(=O)NCCCN1CCc2ccccc2C1 | ? | – | ? | – | ?
CCOCCNC(=O)CNC(=O)c1ccc(-c2cccc(C(F)(F)F)c2)cc1 | ? | · | ? | · | –
O=C(CCn1ccn2nc3c(c2c1=O)CCCC3)Nc1ccccc1Br | – | – | – | – | –
CCOC(=O)N1CCN(c2nccc(-c3ccccn3)n2)CC1 | ? | – | ? | – | –
O=[S+]1([O-])NCC2(CCN(Cc3ccccc3C(F)(F)F)CC2)Nc2ccccc21 | ? | – | – | – | –
Cc1noc(C)c1-c1cc2cc(CO)oc2c(-c2ccc(F)c(Cl)c2)n1 | 50.1µM | – | 22.4µM | – | –
COCCN1C[C@H]2COc3ccccc3[C@H]2N(C(=O)c2ccccc2OC)CCC1=O | – | · | ? | · | ·
COc1ccc(CNC(=O)C2CCN(c3nccc(Nc4ccc(OC)cc4)n3)CC2)cc1 | 45µM | · | 40µM | · | –
COc1ccc(/C=C/c2ccc3c(c2)C(=O)N2CC[C@H](N)[C@H]2C(=O)N3)cc1 | 100µM | – | ? | 20µM | –
COc1cc(-c2ccnc(-c3nnc(C)n3C3CCCCC3)c2)ccn1 | ? | – | – | – | –
COc1cccc(CNC(=O)c2nc3cccnc3n(C3CCCCC3)c2=O)c1 | ? | · | ? | · | –
Cn1ccnc1CN1CCCC12CCN(c1ccc(C(F)(F)F)cn1)CC2 | 50µM | – | ? | – | –
CCc1nc(CN(C)C(C(=O)O)c2ccc(C(C)(C)C#N)cc2)no1 (stereo unspecified) | ? | – | – | – | –
O=C1CCCCCN1C1CCN(Cc2ccccc2C(F)(F)F)CC1 | 79.4µM | – | ? | – | –
Cc1ccc(-c2ncc(NC(=O)c3ccc(F)c(F)c3)cn2)cc1 | – | – | – | – | –
COc1ccc2[nH]c3c(c2c1)CCNC31CCN(S(=O)(=O)c2cccnc2)CC1 | 25µM | – | ? | – | –
CC(C)c1noc(-c2ccn3c(CNC(=O)c4cccc(N(C)C)c4)nnc3c2)n1 | ? | – | ? | 28.2µM | –
COCCn1c(=O)c(C(=O)NC2CC2)nc2cccnc21 | – | · | – | · | –
Cc1noc(C)c1CCC(=O)NC1CCCc2c1[nH]c1ccc(F)cc21 (stereo unspecified) | ? | – | ? | – | –
COc1cccc(-c2cc(C(=O)NCc3ccccn3)c3cnn(C)c3n2)c1 | 79.4µM | · | ? | · | ·
SMILES | HEK293 tox | hNpr1 antagonist | 3T3 cytotox | FLuc inh | GPT2 inhibitor
O=C(Nc1cccc(-c2nnc3n2CCCC3)c1)c1ccccc1F | – | – | ? | – | –
CNC(=O)c1cc(C2CC2)nc2c1c(C1CCN(C(C)=O)C1)nn2C (stereo unspecified) | – | · | – | · | ·
O=C(NCCc1ccc(Cl)cc1)c1nc2cccnc2n(Cc2ccccc2)c1=O | 89.1µM | · | ? | · | –
Cc1ccccc1C(=O)N1CCN(CCn2nc3n(c2=O)CCCC3)CC1 | – | · | – | · | ·
O=c1cc(-c2cccnc2)oc2c(-c3cn[nH]c3)nccc12 | – | – | 8.9µM | – | –
CCCCNC(=O)N1CC(C(=O)N2CCCC(C(=O)OCC)C2)CC(c2ccc(F)c(C)c2)C1 (stereo unspecified) | ? | – | ? | – | –
COc1ccc(C(C)NC(=O)c2c(C)oc3ccn(Cc4cccc(F)c4)c(=O)c23)cc1 (stereo unspecified) | 31.6µM | – | ? | – | –
Cc1cccc2nc(C(=O)N3CCn4nc(Cc5ccccc5)cc4C3)cn12 | 45µM | ? | ? | – | –
O=C1Cc2c(-c3ccccc3Cl)n[nH]c2CN1Cc1ccccn1 | – | – | 79µM | – | –
COc1ccccc1CN1CCOc2cc([S+](=O)([O-])N(C)C)ccc2C1 | 89.1µM | – | ? | – | –
O=C(Nc1cccc(C(F)(F)F)c1)c1cnc2c(c1)N(C(=O)Cc1cccc(C(F)(F)F)c1)CCC2 | 25µM | – | ? | – | ?
O=C(NCc1ccc(F)cc1)c1ccc2nnc(-c3cc(C(F)(F)F)cc(C(F)(F)F)c3)n2c1 | ? | · | 35µM | · | –
O=C(c1cccnc1)N1CC(CNc2ccccc2)C2(C1)CN(c1ccccc1)C2 (stereo unspecified) | ? | – | ? | – | –
Cc1nnc(-c2cc(Nc3cccc(N(C)C)c3)ccn2)n1C1CCCCC1 | 89.1µM | – | ? | – | –
Cc1noc2c(NCCc3ccccn3)cc(-c3ccccc3)nc12 | ? | – | ? | – | –
CCN1CCC(N2CCC3(CC2)NCCc2c3[nH]c3ccc(OC)cc23)CC1 | 32µM | – | 32µM | – | –
O=C(NCCc1ccccc1F)c1cc(Br)cn2ccnc12 | ? | – | ? | 16µM | –
COc1cccc(NC(=O)c2ccc3c(c2)C(O)CCCCCN3C)c1 (stereo unspecified) | ? | – | ? | 35µM | –
COCC(=O)N1CCC2(CC1)NCCc1c2[nH]c2ccccc12 | – | – | – | – | –
Cc1cccc(CNC(=O)Cc2ccc(N(Cc3ccc(F)cc3)C(=O)c3ccco3)cc2)c1 | ? | – | 39.8µM | – | –
O=C1[C@@H]2C[C@@H](CN2Cc2ccccc2)Oc2ccccc2N1Cc1ccccc1 | 63.1µM | – | ? | – | –
